Reference: PubChem BioAssay (NCATS)
Several values for one entry are separate records, joined by “and”; a condition that tells them apart may be missing. Identical values can stand only once. Inconclusive results are not listed. Activity calls are given as the source filed them. Unless noted, calls come from the whole dose curve; as a rule, active = well fitted curve in the direction sought with a large enough effect; inconclusive = small, poorly fitted or top-dose-only effect, or another doubt; inactive = no such curve, though single readings can be large; an effect the other way counts as inactive or inconclusive.

Assays:
[1] = Validation of Assay for Modulators of Lamin A Splicing (AID 1459; active = well fitted curve in the direction sought with a large enough effect in the signal ratio; the % refers to the signal ratio;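 note: cells exposed to compound for two days before reading; 0% is about no effect; ratio rise marks activators and ratio drop marks inhibitors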)
Procedure, shortened: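 S3 HeLa stably expressing lamin A-EGFP splicing minigene and DsRed2, 600 cells/well in Opti-MEM with 2% FBS, treated 48 h at 37C; laser-scanning cytometry gives GFP/RFP total intensity ratio; ancitabine positive control, 0.5% DMSO vehicle.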

[2] = qHTS Assay for Lipid Storage Modulators (AID 1519; calls by dose curve; for activity change, negative = inhibition: % is set by controls: 0 for no effect and ±100 for the full control effect); conditions: Drosophila S3 cells, BODIPY lipid droplet/cell ratio, laser cytometry, cells loaded with oleic acid; for activity change, negative = inhibition: at 57.5 µM (top of the series)
Procedure, shortened: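 Cells seeded at 5,000 per well were treated with compounds over a concentration series and loaded with oleic acid (400 uM, as added). Lipid droplet fluorescence (488 nm excitation, 500-530 nm channel) was read by laser-scanning cytometry and normalized to 20 uM Triacsin C.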

[3] = target: DNA repair nuclease/redox regulator APEX1 (Homo sapiens) (UniProt P27695); experiment: qHTS Validation Assay for Inhibitors of the Human Apurinic/apyrimidinic Endonuclease 1 (APE1) (AID 1705; note: potency is the fitted concentration of half-maximal effect;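 for activity change, negative = inhibition: TAMRA fluorescence gain over two minutes as APE1 cuts a quenched THF abasic duplex; % is set by controls: 0 for no effect and ±100 for the full control effect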)
Procedure, shortened: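 Fluorogenic double-stranded THF abasic-site substrate (5'-TAMRA/3'-BHQ-2), 50 nM final. Enzyme preincubated with compound 15 min at room temperature, then substrate added. Kinetic fluorescence (ex 525/em 598 nm) read three times at 60 s intervals; activity taken as third-minus-first read difference.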

[4] = Counterscreen for APE1 Inhibitors: Fluorescent Dye Displacement Validation Assay (AID 1707);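 note: plate controls were ThO with dsDNA and no compound for no effect and ThO without dsDNA for full effect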
Procedure, shortened: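 Signal: ThO fluorescence (ex 480 nm/em 540 nm) on binding 50 nM dsDNA; displacement by test compound reduces it. Conditions: 250 nM dye, 50 mM Tris-HCl pH7.5, 2 mM MgCl2, 50mM NaCl, 0.01% Tween-20.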

[5] = qHTS for differential inhibitors of proliferation of Plasmodium falciparum line 7G8 (AID 1815);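 note: parasite growth measured after three days of incubation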; note: potency is the fitted concentration of half-maximal effect;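 for activity change, negative = inhibition: plate controls were vehicle wells for no effect and reference inhibitor wells for full effect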
[6] = qHTS for differential inhibitors of proliferation of Plasmodium falciparum line GB4 (AID 1816); conditions: Potency: Plasmodium falciparum GB4 proliferation inhibition;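 note: parasite growth measured after 72 h incubation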; note: potency is the fitted concentration of half-maximal effect;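 for activity change, negative = inhibition: 0% = vehicle DMSO and -100% = reference inhibitor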
[7] = qHTS for differential inhibitors of proliferation of Plasmodium falciparum line 3D7 (AID 1876); note: potency is the fitted concentration of half-maximal effect
[8] = Cell Viability - LYMP2-010 (AID 981);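 note: cells exposed to compound for 24 hours at 37 °C; % is set by controls: 0 for no effect and ±100 for the full control effect; nearly all actives have a fitted effect of over 55% in size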
Procedure, shortened: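 qHTS cytotoxicity, 1536-well: 2500 cells/well, 5 hr settle, 24 hr compound at 37 C, CellTiter-Glo 30 min RT, luminescence read. Decrease in ATP = toxicity; AC50 via standard Hill equation. Positive control tetraoctylammonium bromide.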

[9] = Cell Viability - LYMP2-012 (AID 982);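 note: cellular ATP by luciferase luminescence where a drop means cytotoxicity; cells exposed to compound for one day before reading; 0% = DMSO only and full loss = 92 µM tetraoctylammonium bromide; nearly all actives have a fitted effect of over 55% in size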
[10] = Cell Viability - LYMP2-014 (AID 983);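 note: plate controls were DMSO only for no effect and 92 µM tetraoctylammonium bromide for full effect; nearly all actives have a fitted effect of over 50% in size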
Procedure, shortened: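 2500 cells/well, 5 hr 37 C; cpd 24 hr 37 C, complete medium; CellTiter-Glo 30 min RT, luminescence; ATP loss = toxicity; AC50 via Hill eqn; tetraoctylammonium bromide positive control.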

[11] = Cell Viability - LYMP2-016 (AID 984);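 note: cells exposed to compound for 24 hours at 37 °C; % is set by controls: 0 for no effect and ±100 for the full control effect; nearly all actives have a fitted effect of over 55% in size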
Procedure, shortened: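 Human lymphoblastoid LYMP2-016 cells, 2500 per well, treated with compounds for 24 h at 37 C. Viability read as intracellular ATP by CellTiter-Glo luminescence after 30 min at room temperature; AC50 from Hill fits of concentration-response.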

[12] = Cell Viability - LYMP2-018 (AID 985);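 note: plate controls were DMSO only for no effect and tetraoctylammonium bromide at 92 µM for full effect; nearly all actives have a fitted effect of over 50% in size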
Procedure, shortened: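 2500 cells/well; 5 hr 37 C; cmpd 24 hr 37 C, complete medium; CellTiter-Glo 30 min RT; luminescence. Tetraoctylammonium bromide positive control. AC50 via Hill fit.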

[13] = Cell Viability - LYMP2-020 (AID 986);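 note: plate controls were DMSO only for no effect and tetraoctylammonium bromide at 92 µM for full effect; nearly all actives have a fitted effect of over 55% in size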
Procedure, shortened: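 qHTS, 2500 cells/well; 5 hr then 24 hr compound exposure, 37 C; CellTiter-Glo luminescence after 30 min RT; ATP decrease taken as cytotoxicity; AC50 via Hill equation; tetraoctylammonium bromide positive control.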

[14] = Cell Viability - LYMP2-022 (AID 987)
Procedure, shortened: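 Luminescent ATP read-out (CellTiter-Glo, 30 min, RT) after 24 hr, 37 C compound exposure of 2500 human lymphoblastoid cells/well in complete medium. Cytotoxicity taken as concentration-dependent ATP loss; AC50 from standard Hill equation.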

[15] = Cell Viability - LYMP2-024 (AID 988);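 note: plate controls were DMSO only for no effect and 92 µM tetraoctylammonium bromide for full effect; nearly all actives have a fitted effect of over 60% in size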
Procedure, shortened: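 ATP-based luminescence (CellTiter-Glo, 30 min RT) after 24 h compound exposure at 37 C of 2500 lymphoblastoid cells/well; decrease in ATP taken as cytotoxicity. qHTS concentration-response fitted to standard Hill equation for AC50.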

[16] = target: Alpha-galactosidase A (Homo sapiens) (UniProt P06280); experiment: Counterscreen for Glucocerebrosidase Inhibitors: qHTS Assay for Human alpha-Galactosidase at pH 4.5 (AID 992); note: 0% is about no effect
Procedure, shortened: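 Citrate buffer pH 4.5, Tween-20 0.005%. Enzyme 2 nM, substrate 80 uM, 20 min RT. Stop pH 10. Fluorescence Ex 365/Em 440. AC50 by Hill fit.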

[17] = Cell Viability - LYMP1-002 - Assay at 24 hr (AID 993); note: % is set by controls: 0 for no effect and ±100 for the full control effect
Procedure, shortened: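 CellTiter-Glo luminescence (intracellular ATP) after 24 h compound exposure, 37 C, in LYMP1-002 human lymphoblastoid cells; decreased ATP taken as cytotoxicity. AC50 from standard Hill fit of concentration-response curves.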

[18] = target: alpha-glucosidase (Oryza sativa, rice) (UniProt Q653V4); experiment: Counterscreen for Glucocerebrosidase Inhibitors: qHTS Assay for Rice alpha-Glucosidase at pH 5.0 (AID 997);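 note: 0% = full activity with enzyme and -100% = basal without enzyme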
Procedure, shortened: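 Endpoint fluorogenic assay at pH 5.0: compounds (0.7 nM to 77 uM) titrated against 4 nM rice enzyme and 400 uM 4-MU-alpha-glucoside for 20 min at room temperature; NaOH/glycine stop, read ex 365/em 440 nm, Hill-fitted AC50.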

[19] = target: Alpha-galactosidase (Coffea arabica) (UniProt Q42656); experiment: Counterscreen for Glucocerebrosidase Inhibitors: qHTS Assay for Coffee Bean alpha-Galactosidase at pH 5.9 (AID 998);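 note: plate controls were uninhibited enzyme for no effect and no-enzyme basal signal for full effect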
Procedure, shortened: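 Fluorogenic 4-MU substrate hydrolysis, 80 uM substrate and 2 nM coffee bean alpha-galactosidase, pH 5.9 citrate buffer, 20 min at room temperature, then NaOH/glycine stop. Titration 0.7 nM–77 uM, normalized to no-enzyme and enzyme controls, AC50 via Hill equation.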

[20] = target: Endonuclease 4 (Escherichia coli (strain K12)) (UniProt P0A6C1); experiment: Counterscreen for APE1 Inhibitors: qHTS Validation Assay for Inhibitors of Endonuclease IV (AID 1708); note: % is set by controls: 0 for no effect and ±100 for the full control effect
Procedure, shortened: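 The reaction buffer contained 50 mM Tris-HCl pH 7.5, 50 mM NaCl, 2 mM MgCl2, 1 mM DTT and 0.01% Tween-20. Incision of a 50 nM fluorophore/quencher THF substrate by 2 nM enzyme was measured kinetically.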

[21] = measured here: cell count channel max response
[22] = measured here: lipid channel max response

Alpha-galactosidase A (Homo sapiens), sequence (P06280 whole entry, looked up): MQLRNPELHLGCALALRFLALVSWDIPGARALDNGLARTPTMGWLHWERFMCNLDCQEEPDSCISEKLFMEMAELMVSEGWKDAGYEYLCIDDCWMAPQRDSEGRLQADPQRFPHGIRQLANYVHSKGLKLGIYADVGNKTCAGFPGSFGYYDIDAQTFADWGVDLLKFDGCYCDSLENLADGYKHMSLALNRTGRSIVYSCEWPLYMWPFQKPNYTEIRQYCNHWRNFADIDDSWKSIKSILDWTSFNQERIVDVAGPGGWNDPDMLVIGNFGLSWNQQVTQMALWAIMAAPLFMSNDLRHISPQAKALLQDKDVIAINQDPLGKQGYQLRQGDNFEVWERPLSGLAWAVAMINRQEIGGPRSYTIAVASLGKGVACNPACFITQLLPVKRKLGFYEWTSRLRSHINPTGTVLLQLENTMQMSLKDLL
DNA repair nuclease/redox regulator APEX1 (Homo sapiens), sequence (P27695 whole entry, looked up): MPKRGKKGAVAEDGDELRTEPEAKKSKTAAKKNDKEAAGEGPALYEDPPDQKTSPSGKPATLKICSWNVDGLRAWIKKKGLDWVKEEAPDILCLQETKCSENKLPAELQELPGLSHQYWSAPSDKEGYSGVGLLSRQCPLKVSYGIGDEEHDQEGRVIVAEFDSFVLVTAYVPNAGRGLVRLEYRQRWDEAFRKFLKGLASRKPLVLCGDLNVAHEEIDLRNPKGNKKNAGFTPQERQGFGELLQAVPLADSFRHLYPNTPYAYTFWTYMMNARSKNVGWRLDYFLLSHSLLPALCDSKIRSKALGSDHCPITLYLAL
Alpha-galactosidase (Coffea arabica), sequence (Q42656 whole entry, looked up): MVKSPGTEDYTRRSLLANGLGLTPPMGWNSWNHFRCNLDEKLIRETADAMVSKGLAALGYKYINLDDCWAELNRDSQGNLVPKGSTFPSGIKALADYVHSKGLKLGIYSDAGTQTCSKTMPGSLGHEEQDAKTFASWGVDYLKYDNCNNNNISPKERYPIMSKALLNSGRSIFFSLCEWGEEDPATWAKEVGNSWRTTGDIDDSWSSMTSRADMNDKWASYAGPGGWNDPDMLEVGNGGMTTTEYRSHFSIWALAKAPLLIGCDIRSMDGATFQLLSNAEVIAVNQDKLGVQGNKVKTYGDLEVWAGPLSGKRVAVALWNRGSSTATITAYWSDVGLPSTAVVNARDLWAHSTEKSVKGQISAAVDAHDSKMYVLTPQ

COc1ccc(CNC(=O)/C=C/c2ccc3[nH]cc(CCN(C)C)c3c2)cc1
inactive: outcome [1] | activity change, negative = inhibition [2] -4.95% | Potency [3] | Potency [4]
-80.1%: max response [2, 22]
active: Potency [5] 11.2 µM | Potency [6] 11.2 µM | Potency [7] 8.91 µM
-78.1%: max response [2, 21]

NNC(N)=O
inactive: Potency [8] | Potency [9] | Potency [10] | Potency [11] | Potency [12] | Potency [13] | Potency [14] | Potency [15] | outcome [16] | Potency [17] | outcome [18] | outcome [19] | outcome [1] | activity change, negative = inhibition [2] 1.16% | Potency [3] | Potency [4] | Potency [5] | Potency [6] | Potency [7]
-7.78%: max response [2, 21]
-7.06%: max response [2, 22]

CC(C)NP(=O)(NC(C)C)OP(=O)(NC(C)C)NC(C)C
-4.03%: max response [2, 22]
inactive: outcome [16] | outcome [18] | outcome [19] | outcome [1] | activity change, negative = inhibition [2] 2% | Potency [3] | Potency [4] | Potency [20]
-5.61%: max response [2, 21]

NCCc1c[nH]c2ccc(C(N)=O)cc12
inactive: outcome [16] | outcome [18] | outcome [19] | outcome [1] | activity change, negative = inhibition [2] -0.884% | Potency [3] | Potency [4] | Potency [5] | Potency [6] | Potency [7]
1.87%: max response [2, 22]
2.92%: max response [2, 21]

CCCN(CCC)C1Cc2cc(OC)c(OC)cc2C1
-27.4%: max response [2, 21]
inactive: outcome [16] | outcome [18] | outcome [19] | outcome [1] | activity change, negative = inhibition [2] -0.96% | Potency [3] | Potency [4] | Potency [20] | Potency [5] | Potency [7]
-31.4%: max response [2, 22]

CC(N)Cc1c[nH]c2ccc(O)cc12 (centres undefined)
9.94%: max response [2, 22]
8.43%: max response [2, 21]
inactive: outcome [1] | activity change, negative = inhibition [2] -0.0169% | Potency [3] | Potency [4] | Potency [20] | Potency [5] | Potency [6] | Potency [7]

COC(=O)N1CCN(C(=O)Cc2ccc(Cl)c(Cl)c2)C(CN2CCCC2)C1 (centres undefined)
7.98%: max response [2, 21]
7.35%: max response [2, 22]
inactive: outcome [1] | activity change, negative = inhibition [2] 0.712% | Potency [3] | Potency [4] | Potency [20]
active: Potency [5] 12.6 µM | Potency [6] 10 µM

Cc1[nH]c2ccc(O)cc2c1CCN
inactive: outcome [16] | outcome [18] | outcome [19] | outcome [1] | activity change, negative = inhibition [2] -0.216% | Potency [3] | Potency [4] | Potency [20] | Potency [5] | Potency [6] | Potency [7]
-4.28%: max response [2, 22]
-4.56%: max response [2, 21]

c1ccc2cc(CC3=NCCN3)ccc2c1
31.2%: max response [2, 22]
inactive: outcome [16] | outcome [18] | outcome [19] | outcome [1] | activity change, negative = inhibition [2] 1.13% | Potency [3] | Potency [4] | Potency [20] | Potency [7]
29%: max response [2, 21]
active: Potency [6] 10 µM

OCc1cnc[nH]1
inactive: outcome [16] | outcome [18] | outcome [19] | outcome [1] | activity change, negative = inhibition [2] 1.18% | Potency [3] | Potency [4] | Potency [20]
7.21%: max response [2, 21]
9.78%: max response [2, 22]
active: Potency [6] 7.94 µM

CN1CCC(c2c[nH]c3ccc(O)cc23)CC1
active: Potency [7] 10 µM
24% and 52.3%: max response [2, 22]
inactive: outcome [16] | outcome [18] | outcome [19] | outcome [1] | activity change, negative = inhibition [2] 2.83% and 0.677% | Potency [3] | Potency [4]
19.5% and 47.8%: max response [2, 21]

NCC(CP(=O)(O)O)c1ccc(Cl)cc1 (centres undefined)
-42.3%: max response [2, 21]
inactive: outcome [1] | activity change, negative = inhibition [2] -3.32% | Potency [3] | Potency [4] | Potency [5] | Potency [6] | Potency [7]
-42.6%: max response [2, 22]

NC(=O)COc1c(F)cc(SCCNS(=O)(=O)c2ccccc2)cc1F
1.68%: max response [2, 21]
-0.0137%: max response [2, 22]
inactive: outcome [16] | outcome [18] | outcome [19] | outcome [1] | activity change, negative = inhibition [2] -2.33% | Potency [3] | Potency [4] | Potency [20] | Potency [5] | Potency [6] | Potency [7]

C=CCN1C[C@@H](C)N([C@H](c2ccc(C(=O)N(CC)CC)cc2)c2cccc(OC)c2)C[C@@H]1C
-2.68%: max response [2, 21]
0%: max response [2, 22]
inactive: outcome [1] | activity change, negative = inhibition [2] 2.23% | Potency [3] | Potency [4] | Potency [20]
active: Potency [5] 2.82 µM | Potency [6] 3.98 µM | Potency [7] 3.16 µM

NCC(O)c1cc(O)c(O)cc1F (centres undefined)
inactive: outcome [1] | activity change, negative = inhibition [2] -0.0544% | Potency [4] | Potency [20] | Potency [6] | Potency [7]
-39.7%: max response [2, 22]
active: Potency [3] 35.5 µM
-35.5%: max response [2, 21]

CN(C(=O)Cc1ccc(Cl)c(Cl)c1)C(CN1CCCC1)c1cccc(OCC(=O)O)c1 (centres undefined)
13%: max response [2, 22]
inactive: outcome [1] | activity change, negative = inhibition [2] 2.91% | Potency [3] | Potency [4] | Potency [20] | Potency [7]
8.86%: max response [2, 21]

O=C(O)c1cc[c]([Hg][Cl])cc1
-16.6%: max response [2, 21]
-15.1%: max response [2, 22]
active: Potency [5] 3.16 µM | Potency [6] 2.51 µM | Potency [7] 2.24 µM
inactive: outcome [16] | outcome [18] | outcome [1] | activity change, negative = inhibition [2] 1.37% | Potency [3] | Potency [4] | Potency [20]

Oc1ccc2c3c1O[C@H]1c4oc5ccccc5c4C[C@@]4(O)C(C2)N(CC2CC2)CCC314 (some centres undefined)
69%: max response [2, 21]
72%: max response [2, 22]
active: Potency [5] 8.91 µM | Potency [6] 3.16 µM | Potency [7] 7.94 µM
inactive: outcome [1] | activity change, negative = inhibition [2] 0.729% | Potency [3] | Potency [4] | Potency [20]

CC12NC(Cc3ccccc31)c1ccccc12 (centres undefined)
-0.147%: max response [2, 22]
1.93%: max response [2, 21]
active: Potency [6] 5.01 µM
inactive: outcome [1] | activity change, negative = inhibition [2] -2.09% | Potency [3] | Potency [4] | Potency [20] | Potency [7]
